We go through 20 compounds from PubChem BioAssay AID2533 (National Center for Advancing Translational Sciences (NCATS), 2010).

Each structure is given as a SMILES string. Values joined by “and” are separate entries in the source; they are usually repeats but may differ in a detail not shown here. Equal entries are not always repeated. Records with an inconclusive call do not appear. Where a call stands in place of a potency, no number is given. The source holds several records for some structures; these can differ, active in one and inactive in another. Active and inactive are the calls of the source. The call rests on the fitted dose curve; in most records, active means well fitted activation curve with a large enough effect; inconclusive means small, poorly fitted or top-dose-only effect; inactive means flat fitted curve, though single readings scatter.
Potency means the concentration at half of the fitted maximal effect.

For this experiment, the target named is Pyruvate kinase PKM (Homo sapiens) (UniProt P14618). The experiment in a line: Confirmation Concentration-Response Assay for Activators of Human Muscle isoform 2 Pyruvate Kinase: for Probe SAR. Further: nearly all actives have a fitted effect of over 60% in size. The conditions noted are these: purified PKM2, ATP generation, Kinase-Glo luminescence; series mostly up to 57.5 µM. The method in brief: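 ATP generation was detected by luciferase-coupled luminescence (Kinase-Glo). The reaction ran for 1 hour at room temperature with 0.1 mM ADP, 0.5 mM PEP and 0.1 nM purified hPK-M2 in 50 mM imidazole, pH 7.2, with 7 mM MgCl2. The enzyme was set at intermediate activity so activators could be detected.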
Sequence of Pyruvate kinase PKM (Homo sapiens) (P14618 whole entry, looked up, canonical isoform): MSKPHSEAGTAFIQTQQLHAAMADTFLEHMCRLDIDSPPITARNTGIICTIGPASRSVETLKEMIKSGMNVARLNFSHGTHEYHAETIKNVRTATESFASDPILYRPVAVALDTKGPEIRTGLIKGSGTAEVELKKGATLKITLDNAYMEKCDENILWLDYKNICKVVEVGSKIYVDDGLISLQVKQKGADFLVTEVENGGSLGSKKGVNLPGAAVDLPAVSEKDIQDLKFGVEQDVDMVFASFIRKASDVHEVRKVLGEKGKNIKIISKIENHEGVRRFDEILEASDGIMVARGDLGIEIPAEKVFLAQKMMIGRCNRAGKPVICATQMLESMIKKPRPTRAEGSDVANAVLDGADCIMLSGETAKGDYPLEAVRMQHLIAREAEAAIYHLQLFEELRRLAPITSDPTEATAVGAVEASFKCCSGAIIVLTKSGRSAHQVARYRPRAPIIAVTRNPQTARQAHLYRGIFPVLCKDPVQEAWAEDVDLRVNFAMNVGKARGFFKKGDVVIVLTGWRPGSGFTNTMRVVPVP
On the technique in general: Kinase-Glo measures the ATP left after a reaction by luminescence.
`Cc1cc2c(s1)c1cnn(Cc3ccccc3F)c(=O)c1n2C`: the Potency result is “inactive and 231 nM (active)”.

In the case of `O=C1CCc2cc(S(=O)(=O)Nc3cccc(F)c3)ccc2N1`, the Potency was 919 nM (active).

Take `CC(=O)Nc1ccc(S(=O)(=O)N2CCCN(S(=O)(=O)c3ccc4c(c3)OCCO4)CC2)cc1`: the Potency was 4110 nM (active).

For `Cc1ccc2nc(-c3ccc(C)o3)c(Nc3ccc(F)cc3)n2c1`, the Potency result was “inactive”.

Turning to `COc1ccc(N2C(=O)c3ccccc3S2(=O)=O)cc1`, the Potency result is “inactive”.

On to `Cc1cc2c(s1)c1cnn(Cc3cc(F)ccc3F)c(=O)c1n2C`, for which the Potency is 1120 nM (active).

Regarding `Cc1ccc(NS(=O)(=O)c2ccc(Cl)cc2)cc1C`, the Potency is 23100 nM (active).

For the compound `CCNc1cccc(S(=O)(=O)N2CCN(S(=O)(=O)c3ccc4c(c3)OCCO4)CC2)c1`, the Potency was 81.9 nM (active).

For `CC(=O)N1CCc2cc(S(=O)(=O)Nc3ccc(C)c(C)c3)ccc21`, the Potency is 1630 nM (active).

Regarding `CC(=O)Nc1ccc(OC2=NS(=O)(=O)c3ccccc32)cc1`, the Potency result is “inactive”.

Take `O=S1(=O)N=C(Oc2ccc(Cl)cc2)c2ccccc21`: the Potency result was “inactive”.

For `O=C1CCc2cc(S(=O)(=O)Nc3ccncc3)ccc2N1`, the Potency entry was “inactive”.

For the compound `COc1ccc(NS(=O)(=O)c2ccccc2)cc1NS(=O)(=O)c1ccccc1`, the Potency entry is “inactive”.

Regarding `Cc1ccc(NS(=O)(=O)c2cc3c(cc2Cl)CCC(=O)N3)cc1C`, the Potency is 163 nM (active).

As to `O=C1c2ccccc2C(=O)N1Cc1cccnc1`, the Potency result is “inactive”.

Turning to `O=C1c2ccccc2C(=O)N1c1cccnc1`, the Potency entry is “inactive”.

With `O=S1(=O)N=C(Oc2ccc(C(F)(F)F)cc2)c2ccccc21`, the Potency entry is “inactive”.

As to `O=C1CCc2cc(S(=O)(=O)Nc3ccc(F)cc3)ccc2N1`, the Potency is 6510 nM (active).

`CC(=O)Nc1cccc(OC2=NS(=O)(=O)c3ccccc32)c1`: the Potency result is “inactive”.

Consider `Nc1cccc(S(=O)(=O)N2CCN(S(=O)(=O)c3ccc4c(c3)OCCO4)CC2)c1`, for which the Potency is 91.9 nM (active).
